Results on 30 molecules are retold here after PubChem BioAssay AID504834 (National Center for Advancing Translational Sciences (NCATS), 2011).

About 22,000 (6.9%) of roughly 320,000 compounds were called active. Not shown: some 27% with an inconclusive outcome. Calls come from the whole dose curve; as a rule, active = well fitted inhibition curve with a large enough effect; inconclusive = small, poorly fitted or top-dose-only effect, or another doubt; inactive = no such curve, though single readings can be large or run the other way. This excerpt belongs to a sample that is enriched for actives.
% is set by controls: 0 for no effect and ±100 for the full control effect; potency is the fitted concentration of half-maximal effect.

The experiment can be described thus: Primary qHTS for delayed death inhibitors of the malarial parasite plastid, 96 hour incubation. As to conditions: P. falciparum luciferase reporter growth; series mostly up to 28.7 µM; activity change, negative = inhibition: at the top concentration. Put shortly:
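Cell-based qHTS: luciferase-tagged P. falciparum in erythrocytes (2% hematocrit, 0.05% parasitemia final) incubated with compounds for 96 hours, 37 C, 5% CO2; luciferase detection reagent then added and luminescence measured.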
(In general: qHTS replaces the single test concentration by a dilution series.)
On to `CCOC(=O)COn1c(=O)c(-c2ccc(OCC)cc2)[n+]([O-])c2ccccc21`, for which the “activity change, negative = inhibition” value is 80.9% (inactive).
Take `O=C(Nc1cccc(Cl)c1)c1cc(S(=O)(=O)N2CCCCC2)c[nH]1`: the “activity change, negative = inhibition” value is 51.3% (inactive).
For the molecule `O=C1C(=O)N(CCCO)C(c2ccccc2)/C1=C(\O)c1ccc(Br)cc1` (stereo not given), the “activity change, negative = inhibition” value is 295% (inactive).
The same measure, in the same setting: to `Cc1ccc(NC(=O)CN2CCc3ccccc3C2)cc1` belongs 21.5% (inactive); to `CCN1C(=NCC(C)C)N[C@@H](CCc2ccccc2)[C@H](C(=O)NCC(C)C)[C@H]1C`, 35.7% (inactive).
With `Cc1ccc(NC(=O)CCC(=O)c2ccc(Br)cc2)cc1`, the “activity change, negative = inhibition” value was 37% (inactive).
As to `O=C(CCNC(=O)c1ccc(Br)cc1)Nc1cccc(S(=O)(=O)N2CCCCC2)c1`, the “activity change, negative = inhibition” value is 5.81% (inactive).
Consider `C=C(C)Cn1c(N2CCCC2)nc2c1c(=O)[nH]c(=O)n2C`, for which the “activity change, negative = inhibition” value is 12.6% (inactive).
With `CCS(=O)(=O)N1Cc2ccccc2CC1C(=O)Nc1ccc(OC)cc1OC` (stereo not given), the “activity change, negative = inhibition” value was -16.9% (inactive).
Take `Cc1ccc2c(C)c(C(=O)N(C)Cc3ccncn3)oc2c1C`: the “activity change, negative = inhibition” value was 74.4% (inactive).
On the same count and under the same terms, to `C[C@H](NC(=O)C1CC(=O)N(c2ccc3c(c2)OCO3)C1)C(=O)NCc1ccco1` (stereo not given in full) belongs 0.347% (inactive).
For the molecule `O=C(N[C@@H](Cc1ccccc1)C(=O)OCc1ccccc1)c1nc[nH]c1C(=O)N[C@@H](Cc1ccccc1)C(=O)OCc1ccccc1`, the “activity change, negative = inhibition” value is -2.42% (inactive).
In the case of `COc1cccc(N(C(=O)c2snc(C(N)=O)c2N)C(C(=O)NCC2CCCO2)c2c[nH]c3ccccc23)c1` (stereo not given), the “activity change, negative = inhibition” value was -7.17% (inactive).
Consider `CCc1ccc(CN(C)C(=O)CCc2nnc(-c3ccc(-c4ccccc4)cc3)o2)nc1`, for which the Potency is 11.7 µM (active).
Turning to `CC(NC(=O)CN(C)S(=O)(=O)c1ccc(F)cc1)C1CC2CCC1C2` (stereo not given), the “activity change, negative = inhibition” value is -25.3% (inactive).
For `COc1cc(C#Cc2ccc3cc(CCCO)oc(=O)c3c2)cc(OC)c1`, the Potency entry is “inactive”.
Turning to `C=CC[n+]1c(-c2ccc(C)cc2)csc1NNC(=O)Nc1ccccc1`, the Potency is 7.38 µM (active).
With `O=S(=O)(O)c1nc2ccccc2n1Cc1ccc(Cl)cc1Cl`, the “activity change, negative = inhibition” value was 6.21% (inactive).
On to `COCCn1c(CN(Cc2ccccc2)Cc2ccccc2)nc2c1c(=O)n(C)c(=O)n2C`, for which the Potency is 2.94 µM (active).
Turning to `CCCCCCSc1ccc([C@@H]2[C@@H]3C(=O)N(CC)C(=O)[C@@H]3[C@]3(C(=O)OC)CCCCN23)cc1OC`, the Potency was 6.57 µM (active).
Consider `Cn1ccc(NC(=O)Nc2ccc(Cl)cc2)n1`, for which the “activity change, negative = inhibition” value was 61.5% (inactive).
For the molecule `Cc1ccc(CNS(=O)(=O)CCNC(=O)c2ccccc2)cc1`, the “activity change, negative = inhibition” value is 17.1% (inactive).
In the case of `COc1ccc(C(=O)NC2CC(C)(C)NC(C)(C)C2)cc1OC`, the “activity change, negative = inhibition” value was 0% (inactive).
For the molecule `O=C(NCCCn1ccnc1)Nc1ccc(Cl)cc1Cl`, the “activity change, negative = inhibition” value is -24.9% (inactive).
For `CC(=O)O[C@]1(C(C)=O)CC[C@H]2[C@@H]3C=C(C)C4=CC(=O)CC[C@]4(C)[C@H]3CC[C@@]21C`, the Potency was 11.7 µM (active).
On to `COc1ccc(-c2n[nH]c(C)c2-c2ccccc2OC)c(O)c1`, for which the Potency is 11.7 µM (active).
Take `CN(C(=O)CSc1nnnn1-c1ccccc1)C1CCCCC1`: the activity change, negative = inhibition is 1.42% [at 5.75 µM] (inactive).
For `CC(=O)Nc1ccc(Nc2c3ccccc3nc3ccccc23)cc1`, the “activity change, negative = inhibition” value is -19% (inactive).
Regarding `COC(=O)c1ccc(N2CCOCC2)c(NC(=O)c2ccc(Br)o2)c1`, the “activity change, negative = inhibition” value is 33.6% (inactive).
`CCc1c(C)sc(NC(=O)/C=C/c2ccc3c(c2)OCO3)c1C(=O)OC`: the “activity change, negative = inhibition” value was 44.7% (inactive).
